# Laboratory results taken from the supplement of paper PMC11732987, “Enantioselective OTUD7B fragment discovery through chemoproteomics screening and high-throughput optimisation” (Communications Chemistry, 2025).
# Values without a mark were called inactive.
# Experiments:
# Test in all cases: log2 ratio of Biotin-Ahx-Ub-VS probe labelling (fragment/DMSO); higher = less target engagement (more negative = stronger competition), active = hit call of the paper (q ≤ 0.05, log2 ratio ≤ -1)
# Settings in all cases: compound concentration: 200 uM; treatment time: 3 h
# [1] = molecular target: T1, USP19 (UniProt O94966)
# T1 sequence (whole entry): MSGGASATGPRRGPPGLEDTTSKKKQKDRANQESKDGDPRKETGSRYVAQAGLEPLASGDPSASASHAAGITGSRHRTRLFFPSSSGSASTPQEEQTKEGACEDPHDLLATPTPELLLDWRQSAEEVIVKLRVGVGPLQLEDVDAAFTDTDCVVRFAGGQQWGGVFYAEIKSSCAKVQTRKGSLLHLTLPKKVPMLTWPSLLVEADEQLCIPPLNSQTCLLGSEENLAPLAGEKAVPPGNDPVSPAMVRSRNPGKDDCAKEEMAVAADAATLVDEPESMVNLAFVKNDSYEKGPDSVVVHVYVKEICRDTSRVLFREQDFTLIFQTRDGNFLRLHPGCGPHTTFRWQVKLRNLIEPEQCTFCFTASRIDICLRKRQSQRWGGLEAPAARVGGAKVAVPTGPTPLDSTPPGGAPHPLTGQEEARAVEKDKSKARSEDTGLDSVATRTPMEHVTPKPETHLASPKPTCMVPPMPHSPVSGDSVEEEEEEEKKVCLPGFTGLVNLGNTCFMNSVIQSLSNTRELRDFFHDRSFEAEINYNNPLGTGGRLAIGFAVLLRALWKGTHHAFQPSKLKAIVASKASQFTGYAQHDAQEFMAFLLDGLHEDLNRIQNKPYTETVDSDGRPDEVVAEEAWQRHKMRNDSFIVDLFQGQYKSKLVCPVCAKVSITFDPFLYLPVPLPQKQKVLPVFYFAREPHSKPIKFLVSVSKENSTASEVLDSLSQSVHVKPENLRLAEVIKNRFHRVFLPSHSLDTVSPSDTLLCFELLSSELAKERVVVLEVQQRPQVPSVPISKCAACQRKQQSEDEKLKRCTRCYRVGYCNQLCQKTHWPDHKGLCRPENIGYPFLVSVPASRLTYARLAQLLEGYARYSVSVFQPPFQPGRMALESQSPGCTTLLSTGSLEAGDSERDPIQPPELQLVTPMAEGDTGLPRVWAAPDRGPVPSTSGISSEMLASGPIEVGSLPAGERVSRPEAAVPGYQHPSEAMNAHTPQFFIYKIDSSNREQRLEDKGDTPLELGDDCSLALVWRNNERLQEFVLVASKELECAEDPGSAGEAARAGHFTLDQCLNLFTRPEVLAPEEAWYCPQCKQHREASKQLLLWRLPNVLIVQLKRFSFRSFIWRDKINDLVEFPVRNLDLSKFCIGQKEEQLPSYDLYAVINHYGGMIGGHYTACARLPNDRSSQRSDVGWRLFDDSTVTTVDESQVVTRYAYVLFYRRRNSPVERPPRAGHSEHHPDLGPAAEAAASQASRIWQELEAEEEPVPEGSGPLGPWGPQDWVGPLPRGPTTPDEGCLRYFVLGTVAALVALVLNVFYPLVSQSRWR
# Method in brief: (§1)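 The table lists average log2 ratios of fragment over vehicle, from an unpaired t-test on global-median-normalised Spectronaut label-free quantities. Proteins with ≥2 unique peptides were used. Samples were HEK293T lysate (495 µg) treated in triplicate with fragment at 200 µM or vehicle for 3 h, then with Biotin-Ahx-Ub-VS (0.5 µM final) for 1 h, with labelled DUBs NeutrAvidin-enriched and run by diaPASEF LC-MS/MS.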
# [2] = molecular target: T2, USP22 (UniProt Q9UPT9)
# T2 sequence (whole entry): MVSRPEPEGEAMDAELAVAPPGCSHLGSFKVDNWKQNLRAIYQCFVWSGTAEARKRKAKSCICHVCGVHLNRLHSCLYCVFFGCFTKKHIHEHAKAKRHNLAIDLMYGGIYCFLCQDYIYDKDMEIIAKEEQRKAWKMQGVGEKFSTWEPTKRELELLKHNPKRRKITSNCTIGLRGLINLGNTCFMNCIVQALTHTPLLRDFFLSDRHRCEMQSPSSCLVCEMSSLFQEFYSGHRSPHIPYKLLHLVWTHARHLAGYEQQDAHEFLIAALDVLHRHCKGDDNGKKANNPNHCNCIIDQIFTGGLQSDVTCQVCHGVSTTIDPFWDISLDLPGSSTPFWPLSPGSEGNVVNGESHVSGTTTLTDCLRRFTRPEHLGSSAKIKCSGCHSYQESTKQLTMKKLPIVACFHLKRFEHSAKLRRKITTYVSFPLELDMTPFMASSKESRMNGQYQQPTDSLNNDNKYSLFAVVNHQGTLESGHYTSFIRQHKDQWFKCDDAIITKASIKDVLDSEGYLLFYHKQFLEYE
# Method in brief: as §1
# [3] = molecular target: USP24 (UniProt Q9UPU5)
# USP24, sequence (Q9UPU5 whole entry): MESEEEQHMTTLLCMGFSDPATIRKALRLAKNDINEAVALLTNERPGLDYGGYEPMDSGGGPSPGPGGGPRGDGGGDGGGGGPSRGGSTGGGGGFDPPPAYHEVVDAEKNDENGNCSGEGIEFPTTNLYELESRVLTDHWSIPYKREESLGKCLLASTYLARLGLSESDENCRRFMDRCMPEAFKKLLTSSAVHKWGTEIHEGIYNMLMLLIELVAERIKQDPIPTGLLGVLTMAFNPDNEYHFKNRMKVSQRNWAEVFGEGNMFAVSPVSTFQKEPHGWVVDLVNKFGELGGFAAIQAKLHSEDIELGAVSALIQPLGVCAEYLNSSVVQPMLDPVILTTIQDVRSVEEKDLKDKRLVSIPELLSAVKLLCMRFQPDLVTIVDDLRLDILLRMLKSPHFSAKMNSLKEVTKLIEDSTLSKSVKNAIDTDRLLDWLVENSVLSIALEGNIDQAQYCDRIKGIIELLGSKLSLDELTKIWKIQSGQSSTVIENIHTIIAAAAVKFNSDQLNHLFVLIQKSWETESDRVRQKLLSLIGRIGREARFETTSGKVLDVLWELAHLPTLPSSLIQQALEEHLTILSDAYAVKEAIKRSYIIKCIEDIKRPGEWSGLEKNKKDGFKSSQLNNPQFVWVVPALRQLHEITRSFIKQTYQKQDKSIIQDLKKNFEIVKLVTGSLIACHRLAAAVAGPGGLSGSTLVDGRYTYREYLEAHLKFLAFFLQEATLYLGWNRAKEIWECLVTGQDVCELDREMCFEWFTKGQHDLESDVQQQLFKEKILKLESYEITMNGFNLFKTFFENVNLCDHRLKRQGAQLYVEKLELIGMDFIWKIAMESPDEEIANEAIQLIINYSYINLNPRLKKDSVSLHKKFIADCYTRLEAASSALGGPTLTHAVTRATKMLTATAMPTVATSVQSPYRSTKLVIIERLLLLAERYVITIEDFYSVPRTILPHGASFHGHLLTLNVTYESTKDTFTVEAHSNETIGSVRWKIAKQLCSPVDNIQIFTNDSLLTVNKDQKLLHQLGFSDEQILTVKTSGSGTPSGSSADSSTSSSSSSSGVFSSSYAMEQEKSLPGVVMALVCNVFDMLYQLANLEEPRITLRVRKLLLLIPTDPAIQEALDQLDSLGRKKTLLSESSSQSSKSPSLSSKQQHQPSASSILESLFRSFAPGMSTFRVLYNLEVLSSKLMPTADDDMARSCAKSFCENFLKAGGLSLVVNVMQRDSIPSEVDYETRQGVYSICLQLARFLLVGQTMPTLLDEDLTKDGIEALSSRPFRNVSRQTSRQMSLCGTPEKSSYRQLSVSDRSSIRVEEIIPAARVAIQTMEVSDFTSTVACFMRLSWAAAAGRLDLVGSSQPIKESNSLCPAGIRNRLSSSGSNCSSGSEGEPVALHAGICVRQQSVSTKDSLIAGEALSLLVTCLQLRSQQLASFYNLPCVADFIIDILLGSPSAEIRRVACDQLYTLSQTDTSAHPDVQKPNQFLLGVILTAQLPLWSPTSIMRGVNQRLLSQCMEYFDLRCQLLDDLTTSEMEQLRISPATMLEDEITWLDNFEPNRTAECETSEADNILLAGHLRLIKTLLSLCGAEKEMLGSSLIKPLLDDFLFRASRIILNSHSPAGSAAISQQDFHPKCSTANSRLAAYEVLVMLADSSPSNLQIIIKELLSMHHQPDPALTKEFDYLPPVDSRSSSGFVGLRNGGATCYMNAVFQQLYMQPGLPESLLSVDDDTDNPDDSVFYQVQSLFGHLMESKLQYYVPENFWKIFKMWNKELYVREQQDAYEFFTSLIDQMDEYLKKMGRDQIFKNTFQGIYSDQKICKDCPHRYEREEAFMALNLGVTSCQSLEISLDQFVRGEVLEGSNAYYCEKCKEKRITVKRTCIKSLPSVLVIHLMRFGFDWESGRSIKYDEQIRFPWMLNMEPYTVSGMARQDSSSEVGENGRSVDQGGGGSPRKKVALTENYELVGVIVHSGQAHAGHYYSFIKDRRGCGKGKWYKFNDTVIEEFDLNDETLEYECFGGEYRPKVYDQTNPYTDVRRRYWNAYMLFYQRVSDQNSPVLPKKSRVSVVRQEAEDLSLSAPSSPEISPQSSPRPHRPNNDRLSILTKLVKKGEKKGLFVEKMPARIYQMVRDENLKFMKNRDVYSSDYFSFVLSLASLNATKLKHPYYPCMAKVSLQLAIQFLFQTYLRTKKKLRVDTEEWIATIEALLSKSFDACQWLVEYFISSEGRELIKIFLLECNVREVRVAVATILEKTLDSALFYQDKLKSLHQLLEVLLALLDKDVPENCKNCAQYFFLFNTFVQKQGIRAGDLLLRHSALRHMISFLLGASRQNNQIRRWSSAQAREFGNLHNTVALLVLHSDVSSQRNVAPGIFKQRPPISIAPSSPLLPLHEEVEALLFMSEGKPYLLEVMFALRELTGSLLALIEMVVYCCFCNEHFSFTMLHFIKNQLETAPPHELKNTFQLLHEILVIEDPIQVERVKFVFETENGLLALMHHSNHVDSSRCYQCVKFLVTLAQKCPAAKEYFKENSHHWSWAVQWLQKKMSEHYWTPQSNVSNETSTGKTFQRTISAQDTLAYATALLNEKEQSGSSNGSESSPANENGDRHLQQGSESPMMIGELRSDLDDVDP
# Method in brief: as §1
# [4] = molecular target: T3, USP25 (UniProt Q9UHP3)
# T3 sequence (whole entry): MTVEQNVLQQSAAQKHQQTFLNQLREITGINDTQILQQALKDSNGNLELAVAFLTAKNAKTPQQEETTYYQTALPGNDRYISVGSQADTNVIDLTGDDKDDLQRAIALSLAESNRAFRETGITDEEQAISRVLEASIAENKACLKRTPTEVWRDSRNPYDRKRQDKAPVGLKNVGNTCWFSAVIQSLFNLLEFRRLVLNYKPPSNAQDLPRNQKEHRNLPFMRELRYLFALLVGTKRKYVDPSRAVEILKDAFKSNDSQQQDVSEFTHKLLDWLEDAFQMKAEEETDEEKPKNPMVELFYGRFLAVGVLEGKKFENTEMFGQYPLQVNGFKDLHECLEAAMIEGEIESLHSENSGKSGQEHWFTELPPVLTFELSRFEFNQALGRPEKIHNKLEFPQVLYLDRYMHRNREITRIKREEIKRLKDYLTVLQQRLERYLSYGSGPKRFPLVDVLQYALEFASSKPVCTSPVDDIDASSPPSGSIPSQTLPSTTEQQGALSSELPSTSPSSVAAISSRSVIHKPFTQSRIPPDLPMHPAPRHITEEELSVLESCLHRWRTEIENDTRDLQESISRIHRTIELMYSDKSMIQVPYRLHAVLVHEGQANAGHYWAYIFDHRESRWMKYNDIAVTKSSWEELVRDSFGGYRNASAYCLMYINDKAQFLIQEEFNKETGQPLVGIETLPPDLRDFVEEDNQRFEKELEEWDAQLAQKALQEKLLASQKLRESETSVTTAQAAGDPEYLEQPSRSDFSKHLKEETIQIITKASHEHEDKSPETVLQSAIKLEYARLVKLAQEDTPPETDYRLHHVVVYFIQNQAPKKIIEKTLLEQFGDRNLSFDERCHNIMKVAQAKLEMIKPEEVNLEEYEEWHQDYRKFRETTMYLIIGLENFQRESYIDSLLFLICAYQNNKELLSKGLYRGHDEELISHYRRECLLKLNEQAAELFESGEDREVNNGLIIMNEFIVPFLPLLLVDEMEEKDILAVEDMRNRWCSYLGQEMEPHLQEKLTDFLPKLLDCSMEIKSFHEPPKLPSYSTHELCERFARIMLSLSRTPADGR
# Method in brief: as §1
# [5] = molecular target: T4, USP28 (UniProt Q96RU2)
# T4 sequence (whole entry): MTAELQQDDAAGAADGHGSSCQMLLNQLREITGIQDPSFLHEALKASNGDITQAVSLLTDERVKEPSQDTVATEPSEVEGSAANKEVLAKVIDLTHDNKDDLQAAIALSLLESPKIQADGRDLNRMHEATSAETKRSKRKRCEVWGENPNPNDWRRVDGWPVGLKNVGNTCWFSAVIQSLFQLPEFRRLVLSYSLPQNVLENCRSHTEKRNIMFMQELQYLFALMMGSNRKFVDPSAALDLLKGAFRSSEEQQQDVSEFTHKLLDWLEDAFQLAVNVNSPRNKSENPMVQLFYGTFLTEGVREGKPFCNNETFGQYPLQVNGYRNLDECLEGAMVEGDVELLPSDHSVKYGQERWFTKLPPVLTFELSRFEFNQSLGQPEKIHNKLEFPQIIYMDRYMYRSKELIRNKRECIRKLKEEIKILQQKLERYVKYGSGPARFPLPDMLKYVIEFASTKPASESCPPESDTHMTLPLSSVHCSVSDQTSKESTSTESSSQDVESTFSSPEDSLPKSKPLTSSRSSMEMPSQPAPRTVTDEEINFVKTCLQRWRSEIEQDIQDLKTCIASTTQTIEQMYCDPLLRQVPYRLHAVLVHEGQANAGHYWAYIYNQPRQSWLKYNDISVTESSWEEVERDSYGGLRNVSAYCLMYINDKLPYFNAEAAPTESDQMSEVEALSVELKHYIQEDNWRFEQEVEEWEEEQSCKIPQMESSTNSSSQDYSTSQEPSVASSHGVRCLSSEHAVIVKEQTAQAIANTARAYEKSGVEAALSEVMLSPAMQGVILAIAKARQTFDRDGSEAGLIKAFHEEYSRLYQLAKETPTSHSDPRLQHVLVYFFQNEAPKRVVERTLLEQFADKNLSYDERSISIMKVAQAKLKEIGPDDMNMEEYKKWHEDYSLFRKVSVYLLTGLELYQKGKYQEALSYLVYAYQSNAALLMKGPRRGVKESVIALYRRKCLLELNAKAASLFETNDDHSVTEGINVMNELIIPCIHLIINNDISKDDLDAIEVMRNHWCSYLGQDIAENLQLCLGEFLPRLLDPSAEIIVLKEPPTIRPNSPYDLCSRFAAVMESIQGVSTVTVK
# Method in brief: as §1
compound,measurement,setting,value
Cc1cc(NC(=O)CCl)n(-c2ccccc2)n1,log2 ratio of Biotin-Ahx-Ub-VS probe labelling,[1],-0.106
same,log2 ratio of Biotin-Ahx-Ub-VS probe labelling,[2],0.086
same,log2 ratio of Biotin-Ahx-Ub-VS probe labelling,[3],-0.201
same,log2 ratio of Biotin-Ahx-Ub-VS probe labelling,[4],-0.721
same,log2 ratio of Biotin-Ahx-Ub-VS probe labelling,[5],-1.03 (active)
